# Source: PubChem (several laboratories)
# Sampled rows, rich in hits. Any-hit rate of the full collection: about 3.9%.
# sPLA2-III inh = Blocks human group III sPLA2 activity; 370,000 compounds, 0.56% hits; QFRET BODIPY PC-A2 liposome hydrolysis, fluorescence; Q9NZ20; inhibition, % at 12.2 µM;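 active = inhibition above mean plus 3 SD of compounds lying within the high and low control bounds, cut at about 19% in these data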;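 note: 0% = median of test compound wells and 100% = no enzyme DMSO wells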
# PLCg1 inh = blocks human PLC-gamma1 enzyme activity; P19174; purified PLC-gamma1, fluorogenic substrate, fluorescence; 370,000 compounds, 0.84% hits; inhibition, % at 12.2 µM; in the data active = inhibition above about 9.5%
# HIF activator = HIF pathway transcriptional activation | U2OS HRE-luciferase reporter, luminescence; normalized: DMSO 0%, desferrioxamine 100% | activation, % at 7.5 µM (by protocol) | 300,000 compounds, 0.32% hits;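 active = mean activation of at least 10% of the iron chelator positive control signal, with at least half of replicates also reaching 10%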
# Yeast superoxide = caloric restriction mimetics inhibiting age-related superoxide in yeast; 330,000 compounds, 0.18% hits; S. cerevisiae aged cells, superoxide DHE fluorescence; active compounds read low; AID 2690; superoxide response (% of plate mean), % at 10 µM;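 active = superoxide response under a set limit, about three screen SD below normal, cut at about 65% in these data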;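 note: yeast aged for seven days with compound at 30 °C before DHE staining; 100% = average MFI of all compound-treated wells on the plate with controls excluded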
# PLCb3 inh = PLC-beta3 (human) inhibition, primary screen | 370,000 compounds, 0.18% hits | Q01970 | Purified PLC-beta3, fluorogenic substrate, fluorescence | inhibition, % at 12.2 µM; in the data active = inhibition above about 11%;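 note: 0% = median of compound wells on plate and 100% = full blocker control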
# AHR activator = activators of human aryl hydrocarbon receptor; AHR-responsive luciferase reporter cells, luminescence; activation, % at 5 µM; 320,000 compounds, 2.5% hits; in the data active = activation above about 47%;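 note: 0% = vehicle wells and 100% = reference agonist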
# Starred values were filed as active, the others as inactive; i = inactive; . = not tested or not shown.
SMILES,sPLA2-III inh,PLCg1 inh,HIF activator,Yeast superoxide,PLCb3 inh,AHR activator
COc1ccc(Nc2nc(-c3sc(C)nc3C)cs2)cc1,2,-5,2,98,-14,44
CC(=O)OC12CCCN(C1)/C(=C/c1cccc(Cl)c1)C2 (stereo not given),4,4,.,.,1,.
COc1ccc(OC)c(NC(=O)NCc2cccnc2)c1,2,3,0,99,-9,58*
C/C(CC(=O)Nc1ccc(Cl)cc1C(F)(F)F)=N\NC(=O)c1cccs1,-21,-1,2,92,-12,6
Clc1ccc(CSc2cc3c(nn2)-c2ccccc2CC3)cc1,0,8,.,104,0,47*
O=C(OC12CCCN(C1)/C(=C/c1cccc(Cl)c1)C2)C1CCCC1 (stereo not given),0,-3,.,.,-2,.
Cc1nn(-c2ccccc2)c2[nH]c(=O)cc(C(F)(F)F)c12,-18,-40,0,106,-66,18
CC1(C)CC(=O)c2c(O)cc(OCC(=O)N3CCN(c4ccc(F)cc4)CC3)cc2O1,0,-1,0,106,-8,2
COc1ccc(NC(=O)C2CCN(S(=O)(=O)c3ccc4c(c3)CC(C)N4C(C)=O)CC2)cc1OC (stereo not given),0,2,678*,92,-5,2
O=C(CN(C(=O)CCC(=O)Nc1ccccn1)c1cccc(F)c1)NCc1ccco1,0,-1,-2,82,-4,1
COC(=O)c1[nH]c2ccc(C)cc2c1NC(=O)CN1CCCc2ccccc21,-12,-19,1,109,-24,57*
Cc1c(Cl)cccc1N=c1c([N+](=O)[O-])nn(-c2ccccc2)n1O,-2,2,1,114,2,55*
Cc1onc(-c2ccccc2)c1C(=O)Nc1ccccc1N1CCOCC1,-5,13*,-1,91,2,22
Fc1ccc(C2c3[nH]c4ccccc4c3CCN2Cc2ccoc2)cc1 (stereo not given),-4,-33,0,129,-37,51*
COc1cc(NC(=O)C/C(C)=N/NC(=O)c2cccs2)c(OC)cc1Cl,-16,4,3,94,0,64*
CCOc1ccc(-c2noc(-c3cccnc3)n2)cc1OC,9,-3,3,86,0,-11
O=C(N/N=C/c1cc(Br)ccc1O)c1cccc(N2CCCC2=O)c1,12,-24,42*,83,-19,19
CCN(Cc1ccccc1)C(=O)CCNS(=O)(=O)c1ccc2c(c1)CC(C)N2C(C)=O (stereo not given),0,3,69*,104,-11,3
COc1ccc(Cc2nnc(NC(=O)C(C)(C)C)s2)cc1,-3,2,0,91,3,3
COC(=O)c1ccc(C(C(=O)NCc2ccccc2)N(Cc2ccco2)C(=O)c2cnccn2)cc1 (stereo not given),-5,-23,174*,106,-23,0
Cc1cc(-c2nc3cccnc3s2)ccc1NS(=O)(=O)c1ccc2c(c1)OCCO2,-57,i,1,91,i,48*
C/C(=N\NC(=O)c1ccccc1O)c1cccc(NC(=O)c2ccccc2)c1,-5,-20,1,107,-29,53*
COc1cc(NS(=O)(=O)c2ccc(NC(=O)/C=C/c3cccc([N+](=O)[O-])c3)cc2)ncn1,-3,0,0,97,0,104*
COc1ccc(OC)c(S(=O)(=O)Oc2ccc(N)c3ccccc23)c1,-12,-2,0,139,-17,61*
Cn1c(CNc2nc3ccccc3n2C)nc2ccccc21,8,6,4,99,5,49*
SMILES,sPLA2-III inh,PLCg1 inh,HIF activator,Yeast superoxide,PLCb3 inh,AHR activator
C[C@H](CO)N1C[C@H](C)[C@H](CN(C)C(=O)Nc2cccc3ccccc23)Oc2ncc(Br)cc2C1=O,-2,-36,.,.,-50,.
c1ccc([C@H]2CN3C(=N2)Sc2ccccc23)cc1,6,6,.,110,5,72*
COc1cccc(/C=N/NC(=O)CNC(=O)/C=C\c2ccccc2)c1O,-20,-23,2,84,-44,2
O=C(/C=C/Nc1ccccc1)c1ccccc1,-12,-5,2,105,-5,2
COc1ccc(N2CCN(C3CCCN(C(=O)CN4CCOC4=O)C3)CC2)cc1 (stereo not given),3,-1,0,115,-2,4
COc1ccc(S(=O)(=O)NCCC(=O)Nc2ccc(C)cc2)cc1,-6,3,-1,87,0,2
COc1ccc(C(C)NS(=O)(=O)Cc2ccccc2)cc1 (stereo not given),-1,-2,-1,106,-7,-3
Cc1ncc(CN2CCCC(C(=O)Nc3ccc(-c4cccc(F)c4)cc3)C2)n1C (stereo not given),-22,9,0,111,2,15
CC(C)c1ccc(NC(=O)c2cccnc2)cc1,-5,0,3,119,3,38
COc1cc(C)ccc1Oc1nc(-c2ccccc2O)nc2ccccc12,7,3,0,101,-5,2
CC(C)[C@H](CO)Nc1nc(Nc2ccc(Cl)c(C(=O)O)c2)c2ncn(C(C)C)c2n1,7,5,0,108,-1,8
COc1ccc(NC(=O)CO/N=C2\CCCc3nonc32)cc1,5,0,0,114,-3,8
COC(=O)C(=O)C/C(=N/Nc1ncnc2ccccc12)c1ccc(Cl)cc1,-9,-29,0,101,-46,58*
COc1ccc(OC)c(/C=N/NC(=O)c2cc3c(OC)cc(OC)cc3[nH]2)c1,-46,-447,0,92,i,56*
O=C(Nc1nccs1)C(Br)C(Br)c1ccccc1 (stereo not given),-6,4,2,108,-1,52*
Cc1cccc(NC(=O)C2CC(=O)NC(Nc3nc4ccccc4s3)=N2)c1 (stereo not given),6,0,99*,108,4,0
COc1ccc(Cl)cc1NC(=O)Nc1cnccn1,3,0,0,108,-4,53*
Cc1nn(-c2ccccc2)c(=O)c2ccccc12,-4,0,-1,113,-4,61*
Oc1ccc(/C=N/Nc2nccnc2Cl)c(O)c1,-38,-9,2,107,-13,6
O=C1CCc2ccccc2N1,7,0,0,92,-8,0
Cn1c(=O)c2cc(NC(=O)NCc3ccc(Cl)cc3Cl)ccc2n1Cc1ccccc1,0,-104,.,.,-138,.
CCN(CC)S(=O)(=O)c1ccc(N2CCCCC2)c(NC(=O)C2CCN(C(=O)c3ccc(F)cc3)CC2)c1,-12,1,0,90,-8,4
O=C(CN1CCCCC1)Nc1nnc(-c2ccc([N+](=O)[O-])cc2)s1,5,-58,0,102,-72,0
COc1ccc(NC2CCCN(C(=O)CCCn3cncn3)C2)cc1OC (stereo not given),3,-4,0,102,-14,-1
COc1ccc(-n2cc3c(-c4cccc(Br)c4)nnc(C)c3n2)cc1,-7,-29,-1,103,-28,61*
CCOC(=O)CSc1nc(-c2ccccc2)nc2c1oc1ccccc12,-3,1,0,100,3,48*
COc1nc(N/N=C/c2ccc(-c3ccccc3[N+](=O)[O-])o2)nc(N2CCOCC2)n1,6,-9,2,96,-10,50*
